This note sets out measurements from PubChem BioAssay.

A number with no mark means an inactive call. For part of these data: Entries with a potency or affinity are not part of this list. Active and inactive are the calls of the source. Unless noted, how the calls were made is not given here.

Assay [1] in a line: antimalarial activity against Dd2 strain (AID 2302;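 active means growth inhibition above 50% at the single 2 µM test dose, taken to imply half-maximal potency below 2 µM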;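 further: 0% = DMSO untreated growth and 100% = chloroquine plus artemisinin killed control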). The following applies: P. falciparum Dd2 in RBCs, LDH growth readout, 72 h; at 2 µM; stronger effect = higher value.
Assay [2] can be described thus: human hepatoma cell viability loss – ATP luminescence, cytotoxicity control for P. falciparum antimalarial project, primary screen (AID 2303;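 active means inhibition above 50%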;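 further: 0% = DMSO wells and 100% = digitonin-killed cells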). The following applies: HepG2 viability, 24-48 h, at 10 µM, stronger effect = higher value.
The target in assay [3] is L-lactate dehydrogenase (Plasmodium falciparum (isolate CDC / Honduras)) (UniProt Q27743). Nature of the assay: PfLDH activity inhibition – cell lysate, 3D7 strain, counter-screen for P. falciparum growth inhibition project (AID 2304).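 Further: 0% = vehicle and 100% = reference inhibitor.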 The note with it: P. falciparum 3D7 crude extract, LDH APAD/NBT absorbance; at 2 µM; stronger effect = higher value. In general terms: Counterscreens check selectivity or assay interference.
L-lactate dehydrogenase (Plasmodium falciparum (isolate CDC / Honduras)), sequence (Q27743 whole entry, looked up): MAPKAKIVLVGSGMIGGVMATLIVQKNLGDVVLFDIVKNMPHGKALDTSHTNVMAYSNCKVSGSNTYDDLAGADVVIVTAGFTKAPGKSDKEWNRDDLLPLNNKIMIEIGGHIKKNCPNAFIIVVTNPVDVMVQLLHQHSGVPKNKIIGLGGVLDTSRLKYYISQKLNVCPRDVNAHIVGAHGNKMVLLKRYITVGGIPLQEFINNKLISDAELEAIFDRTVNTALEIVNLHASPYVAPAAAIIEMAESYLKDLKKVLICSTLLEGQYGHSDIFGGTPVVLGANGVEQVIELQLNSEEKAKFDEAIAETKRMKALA

Assay [4] is described as follows: inhibition of 3D7 malaria parasite growth – strain 3D7 (AID 2306).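 Further: 0% = DMSO wells and 100% = chloroquine plus artemisinin control wells.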 The note with it: P. falciparum 3D7 erythrocytic growth, LDH absorbance, 72 h; at 2 µM; stronger effect = higher value.
The target in assay [5] is Calcium-dependent protein kinase 1 (Plasmodium falciparum (isolate 3D7)) (UniProt P62344). Nature of the assay: PfCDPK1 kinase inhibitors, biochemical, TCAMS library (AID 1159585; cut-off not given, nearly all actives have IC50 up to about 0.98 µM;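 further: inhibitors leave more ATP so luminescence rises with inhibition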). The note with it: recombinant PfCDPK1, Kinase-Glo ATP depletion luminescence.
Calcium-dependent protein kinase 1 (Plasmodium falciparum (isolate 3D7)), sequence (P62344 whole entry, looked up): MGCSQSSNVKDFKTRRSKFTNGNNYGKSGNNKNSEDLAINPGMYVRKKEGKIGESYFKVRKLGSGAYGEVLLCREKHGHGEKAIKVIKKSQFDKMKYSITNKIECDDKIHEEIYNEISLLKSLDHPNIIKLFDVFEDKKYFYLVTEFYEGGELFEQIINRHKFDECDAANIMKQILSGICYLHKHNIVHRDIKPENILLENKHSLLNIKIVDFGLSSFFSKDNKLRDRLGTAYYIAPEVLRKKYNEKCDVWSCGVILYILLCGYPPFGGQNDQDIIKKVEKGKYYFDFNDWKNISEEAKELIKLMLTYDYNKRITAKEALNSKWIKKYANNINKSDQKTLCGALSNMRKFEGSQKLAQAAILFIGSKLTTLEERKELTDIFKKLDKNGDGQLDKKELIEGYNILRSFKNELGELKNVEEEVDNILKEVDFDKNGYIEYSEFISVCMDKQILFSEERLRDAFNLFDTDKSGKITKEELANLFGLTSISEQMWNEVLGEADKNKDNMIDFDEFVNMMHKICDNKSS
The target in assay [6] is Plasmodium falciparum protein kinase 6 (PK6, PF3D7_1337100) (UniProt Q8IDW1). Nature of the assay: PfPK6 kinase inhibitors, biochemical, TCAMS library (AID 1159586). The note with it: recombinant PfPK6, Kinase-Glo ATP depletion luminescence. A general note: Kinase-Glo measures the ATP left after a reaction by luminescence.
Plasmodium falciparum protein kinase 6 (PK6, PF3D7_1337100), sequence (Q8IDW1 1-305): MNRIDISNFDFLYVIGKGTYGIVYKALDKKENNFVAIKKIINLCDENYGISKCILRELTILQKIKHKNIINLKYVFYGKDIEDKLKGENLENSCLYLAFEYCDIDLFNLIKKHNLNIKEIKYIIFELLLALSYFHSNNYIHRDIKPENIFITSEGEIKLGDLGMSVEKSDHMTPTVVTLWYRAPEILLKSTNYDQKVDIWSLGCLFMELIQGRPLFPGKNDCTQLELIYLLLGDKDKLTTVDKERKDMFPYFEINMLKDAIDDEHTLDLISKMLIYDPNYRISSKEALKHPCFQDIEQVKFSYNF
Assay [7] addresses Protein kinase 7 (PK7), Plasmodium falciparum 3D7 (PF3D7_0213400) (UniProt Q7YTF7). Nature of the assay: inhibition of Plasmodium PK7 catalytic activity – biochemical, TCAMS antimalarial set, Kinase-Glo luminescence (AID 1159587). The following applies: recombinant PfPK7, Kinase-Glo ATP depletion luminescence.
For assay [8], the target named is Calcium-dependent protein kinase 4 (Plasmodium falciparum (isolate 3D7)) (UniProt Q8IBS5). Nature of the assay: PfCDPK4 kinase inhibitors, biochemical, TCAMS library (AID 1159588; cut-off not given, nearly all actives have IC50 up to about 0.91 µM). The note with it: recombinant PfCDPK4, Kinase-Glo ATP depletion luminescence.
Calcium-dependent protein kinase 4 (Plasmodium falciparum (isolate 3D7)), sequence (Q8IBS5 whole entry, looked up): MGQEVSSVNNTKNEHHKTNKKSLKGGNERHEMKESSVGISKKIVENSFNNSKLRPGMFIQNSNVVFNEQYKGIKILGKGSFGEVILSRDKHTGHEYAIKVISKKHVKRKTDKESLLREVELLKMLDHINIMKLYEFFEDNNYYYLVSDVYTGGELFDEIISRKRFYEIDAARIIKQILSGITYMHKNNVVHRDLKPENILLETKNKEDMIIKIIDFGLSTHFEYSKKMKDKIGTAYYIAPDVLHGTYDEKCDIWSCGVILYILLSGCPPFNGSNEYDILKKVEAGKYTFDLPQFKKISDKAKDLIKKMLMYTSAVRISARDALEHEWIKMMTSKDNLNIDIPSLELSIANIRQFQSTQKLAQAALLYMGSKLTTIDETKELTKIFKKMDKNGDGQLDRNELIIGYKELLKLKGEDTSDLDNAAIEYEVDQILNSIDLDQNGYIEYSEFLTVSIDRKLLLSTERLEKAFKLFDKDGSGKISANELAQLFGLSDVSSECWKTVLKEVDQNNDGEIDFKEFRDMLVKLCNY

Protein kinase 7 (PK7), Plasmodium falciparum 3D7 (PF3D7_0213400), sequence (Q7YTF7 1-343): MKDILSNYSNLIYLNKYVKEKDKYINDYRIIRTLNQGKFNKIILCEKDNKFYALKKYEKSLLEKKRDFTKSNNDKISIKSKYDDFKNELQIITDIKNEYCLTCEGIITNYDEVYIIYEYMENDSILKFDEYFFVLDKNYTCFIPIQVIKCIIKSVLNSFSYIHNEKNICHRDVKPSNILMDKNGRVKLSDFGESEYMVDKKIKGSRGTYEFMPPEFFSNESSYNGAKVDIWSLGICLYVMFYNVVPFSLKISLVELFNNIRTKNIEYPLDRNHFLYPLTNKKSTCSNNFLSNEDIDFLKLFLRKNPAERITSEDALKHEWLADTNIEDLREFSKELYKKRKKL

Regarding `COc1ccc(S(=O)(=O)N(CC(=O)NN=C(C)c2cccs2)c2cc(C)cc(C)c2)cc1OC`, the growth inhibition in assay [1] was 43%; in assay [4], 97% (active). Also, the inhibition was 12% in assay [2] and -1% in assay [3]. The result in assay [5], in assay [6], in assay [7] and in assay [8] was inactive.
With `Cc1nc2nc(N)nc(N)c2c(C)c1Cc1ccccc1Cl`, the growth inhibition was -2% in assay [1] and 93% (active) in assay [4]. Also, the inhibition in assay [2] was 63% (active); in assay [3], -3%. The outcome in assay [5], in assay [6], in assay [7] and in assay [8] was inactive.
With `CN(C)c1cccc2c1nc(-c1ccco1)n2CC1CCCN1` (stereo not drawn), the growth inhibition in assay [1] is 46%; in assay [4], 86% (active). For the same compound, the results for the inhibition in assay [2] and in assay [3] were -1% and 6%, respectively. Also, the result in assay [5], in assay [6], in assay [7] and in assay [8] was inactive.
As to `COc1cc(F)c2ncc(F)c(CCN3C[C@H](CNCc4ccc5c(n4)NC(=O)CS5)[C@H](O)C3)c2c1`, the growth inhibition in assay [1] is 47%; in assay [4], 91% (active). For the same compound, the inhibition in assay [2] was 10%; in assay [3] it was 2%. For the same compound, the result in assay [5], in assay [6], in assay [7] and in assay [8] was inactive.
Take `Cc1cccc(-c2nn(-c3ccccc3)cc2C(=O)Nc2nnc(C)o2)c1`: the growth inhibition was 63% (active) in assay [1] and 84% (active) in assay [4]. Also, the inhibition in assay [2] was 38%; in assay [3] it was 4%. The outcome in assay [5], in assay [6], in assay [7] and in assay [8] was inactive.
Take `CC(CN1CCN(C)CC1)C(=O)Nc1ccc(-c2cccc(-c3nc4ccccc4[nH]3)c2)cc1` (stereo not drawn): the growth inhibition was 81% (active) in assay [1] and 94% (active) in assay [4]. Further, the inhibition in assay [2] was 4%; in assay [3], 3%. Besides, the result in assay [5], in assay [6], in assay [7] and in assay [8] was inactive.
For `c1ccc2cc3c(Nc4ccc(N5CCCCC5)cc4)ccnc3cc2c1`, the figures for the growth inhibition in assay [1] and in assay [4] were 36% and 100% (active), respectively. For the same compound, the inhibition in assay [2] was 21%; in assay [3] it was -4%. Also, the outcome in assay [5], in assay [6], in assay [7] and in assay [8] was inactive.
As for `O=C(NC1CCN(Cc2ccccc2)C1)c1ccc(Nc2ccc(Br)cc2)nc1` (stereo not drawn), the growth inhibition in assay [1] is 21%; in assay [4], 94% (active). The inhibition is 19% in assay [2] and -1% in assay [3]. Also, the result in assay [5], in assay [6], in assay [7] and in assay [8] was inactive.
For `COc1ccccc1-n1ccnc1SCC(=O)Nc1cccc(C(F)(F)F)c1`, the growth inhibition in assay [1] was 96% (active); in assay [4] it was 95% (active). For the same compound, the inhibition in assay [2] was 1%; in assay [3], -2%. For the same compound, the result in assay [5], in assay [6], in assay [7] and in assay [8] was inactive.
With `Cc1cc(N(C)CCN(C)C)nc(Nc2ccc(Br)cc2)n1`, the growth inhibition in assay [1] was 23%; in assay [4], 97% (active). For the same compound, the values for the inhibition in assay [2] and in assay [3] were 7% and -1%, respectively. Also, the result in assay [5], in assay [6], in assay [7] and in assay [8] was inactive.
For `CCOc1cc(N)c2nc3ccc([N+](=O)[O-])cc3cc2c1`, the growth inhibition in assay [1] was 78% (active); in assay [4], 100% (active). The inhibition is 73% (active) in assay [2] and 7% in assay [3]. Further, the result in assay [5], in assay [6], in assay [7] and in assay [8] was inactive.
On to `CCCCCN1CCC(NS(=O)(=O)c2ccc(C(=O)Nc3cccc(C(F)(F)F)c3)cc2)C1` (stereo not drawn), for which the growth inhibition was 0% in assay [1] and 94% (active) in assay [4]. The inhibition in assay [2] was 14%; in assay [3], -9%. Further, the result in assay [5], in assay [6], in assay [7] and in assay [8] was inactive.
Regarding `C[C@H](NC(=O)c1c(CN2CCN(C(=O)C(C)(C)C)CC2)c(-c2cccs2)nc2ccccc12)C1CCCCC1`, the growth inhibition in assay [1] was 62% (active); in assay [4], 89% (active). The inhibition in assay [2] was 2%; in assay [3] it was 3%. In addition, the outcome in assay [5], in assay [6], in assay [7] and in assay [8] was inactive.
Turning to `Cc1csc(-c2nc(NCc3cccnc3)ncc2-c2ccsc2)n1`, the growth inhibition was 74% (active) in assay [1] and 87% (active) in assay [4]. Moreover, the inhibition was -5% in assay [2] and -1% in assay [3]. The result in assay [5], in assay [6], in assay [7] and in assay [8] was inactive.
Turning to `CC(C)(C(=O)Nc1ccc(C2CCC(NCC3CC3)CC2)c(Cl)c1)c1ccc(C(F)(F)F)cc1` (stereo not drawn), the growth inhibition was 18% in assay [1] and 97% (active) in assay [4]. The inhibition in assay [2] was 64% (active); in assay [3], -1%. Besides, the outcome in assay [5], in assay [6], in assay [7] and in assay [8] was inactive.
Turning to `O=C(/C=C/c1ccc(Cl)c(Cl)c1)NCCCCCN1CCC(CCNC(=O)/C=C/c2ccc(Cl)c(Cl)c2)CC1`, the growth inhibition was 56% (active) in assay [1] and 101% (active) in assay [4]. Further, the inhibition in assay [2] was 68% (active); in assay [3] it was -5%. In addition, the result in assay [5], in assay [6], in assay [7] and in assay [8] was inactive.
`CN(C)CCCNC(=O)c1ccccc1Sc1ccccc1C#N`: the values for the growth inhibition in assay [1] and in assay [4] were 3% and 89% (active), respectively. Further, the results for the inhibition in assay [2] and in assay [3] were 11% and 2%, respectively. The outcome in assay [5], in assay [6], in assay [7] and in assay [8] was inactive.
Turning to `Cc1cccc2[nH]c(-c3ccc(-c4ccc(CNCc5ccccc5)cc4)cc3)nc12`, the growth inhibition in assay [1] was 90% (active); in assay [4], 99% (active). Also, the values for the inhibition in assay [2] and in assay [3] were 5% and -2%, respectively. For the same compound, the result in assay [5], in assay [6], in assay [7] and in assay [8] was inactive.
On to `COc1ccc(C2CCN(CCCNC(=O)c3ccc(NC(=O)c4ccc(Cl)cc4)cc3)CC2)c(OC)c1`, for which the growth inhibition was 58% (active) in assay [1] and 99% (active) in assay [4]. Moreover, the inhibition in assay [2] was 26%; in assay [3] it was 3%. Also, the result in assay [5], in assay [6], in assay [7] and in assay [8] was inactive.
Turning to `O=C(Nc1ccc([N+](=O)[O-])cc1)Nc1nc2ccc(Cl)cc2s1`, the growth inhibition is 33% in assay [1] and 92% (active) in assay [4]. Also, the values for the inhibition in assay [2] and in assay [3] were 63% (active) and 2%, respectively. The result in assay [5], in assay [6], in assay [7] and in assay [8] was inactive.
Take `CCNc1c2ccc(Cl)cc2nc2ccc(OC)cc12`: the growth inhibition in assay [1] is 100% (active); in assay [4], 99% (active). The results for the inhibition in assay [2] and in assay [3] were 16% and 0%, respectively. Further, the result in assay [5], in assay [6], in assay [7] and in assay [8] was inactive.

The term inhibition denotes the relative decrease from the control value, in per cent.
